An excerpt weighted towards active compounds, which were near 10% of everything screened.
PNC assembly inh: inhibitors of perinucleolar compartment assembly. PC3M PTB-GFP, PNC prevalence imaging, 16 h; stronger effect = lower value. activity change (PNC), negative = inhibition, % at 10 µM. 3.1% of 140,000 active. AID 2417;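 active means readout at or below -70, meaning at least 70% loss of cells showing the perinucleolar compartment, a nuclear body marking cancer cells; inconclusive means readout between -30 and a set limit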;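 further: plate controls were DMSO wells for no effect and camptothecin positive control wells for full effect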
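Compounds are pinned in duplicate onto adhered PC3M cells stably expressing GFP-tagged PTB and incubated 16 h at 37 C. Cells are then fixed, nuclei stained with Hoechst, and PNC-positive cells counted.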
LMNA splice mod: changes lamin A minigene splicing in HeLa cells | AID 1487 | 0.01% of 200,000 active | Potency, µM (titrated, usually from 46.1 µM), for the others: at the top dose ratio change, negative = inhibition, most hits filed as inhibitors | HeLa LMNA splicing GFP/RFP minigene ratio, 48 h; active means well fitted inhibition curve with a large enough effect in the signal ratio, with a control signal flat, not every such curve was filed as active; inconclusive means small, poorly fitted or top-dose-only effect, or effect the other way, or a change in a side signal; the % refers to the signal ratio; further: potency means the concentration at half of the fitted maximal effect
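S3 HeLa cells stably expressing lamin A-EGFP splicing minigene plus DsRed2, 600 cells/well, 48 h compound exposure at 37C. Laser-scanning cytometry; analysed as GFP (500-530 nm)/RFP (575-640 nm) total intensity ratio; 0.5% DMSO vehicle.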
ALDH1A1 block: blocks purified human ALDH1A1 activity. P00352. Purified ALDH1A1, NADH fluorescence, propionaldehyde substrate. Potency, µM (doses to about 75.3 µM), for the others: at the top dose activity, negative = inhibition, usual class: inhibitors. 7.3% of 220,000 active;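 further: potency means the concentration at half of the fitted maximal effect; plate controls were no enzyme wells and a reference inhibitor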
Target sequence (P00352 whole entry, looked up): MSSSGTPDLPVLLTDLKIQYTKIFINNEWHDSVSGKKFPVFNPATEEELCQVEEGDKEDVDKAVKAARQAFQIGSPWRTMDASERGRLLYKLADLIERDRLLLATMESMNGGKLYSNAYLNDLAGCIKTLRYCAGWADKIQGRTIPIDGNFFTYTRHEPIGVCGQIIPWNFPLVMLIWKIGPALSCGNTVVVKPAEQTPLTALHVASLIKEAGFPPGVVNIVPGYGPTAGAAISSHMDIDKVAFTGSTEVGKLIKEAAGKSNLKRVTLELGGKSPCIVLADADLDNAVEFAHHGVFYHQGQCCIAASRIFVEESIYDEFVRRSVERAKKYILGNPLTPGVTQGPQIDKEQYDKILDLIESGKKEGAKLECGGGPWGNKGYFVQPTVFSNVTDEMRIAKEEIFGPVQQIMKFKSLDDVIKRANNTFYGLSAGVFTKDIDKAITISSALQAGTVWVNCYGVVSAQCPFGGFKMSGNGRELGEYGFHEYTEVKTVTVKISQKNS
Luc counter: counter-screen: inhibitors of Kinase-Glo firefly luciferase | Q27757 | Kinase-Glo luciferase, ATP luminescence, 8 min | Potency, µM (series often up to 38.3 µM), without a hit: top-dose activity change, negative = inhibition, actives largely listed as inhibitors | 0.28% of 200,000 active; active means well fitted inhibition curve with a large enough effect; inconclusive means small, poorly fitted or top-dose-only effect; further: potency means the concentration at half of the fitted maximal effect; nearly all actives have a fitted effect of over 60% in size
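Recombinant Kinase-Glo luciferase, 10 uM ATP (linear range), luciferin; imidazole pH 7.2 / KCl / MgCl2 / Tween / BSA buffer; 8 min RT; luminescence.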
HPGD block: inhibitors of human 15-hydroxyprostaglandin dehydrogenase (HPGD) | P15428 | purified HPGD, NADH fluorescence kinetic, PGE2 substrate | Potency, µM, for the others: top-dose activity change, negative = inhibition, hits mostly inhibitors | 4.3% of 150,000 active; further: potency means the concentration at half of the fitted maximal effect
Target sequence (P15428 whole entry, looked up): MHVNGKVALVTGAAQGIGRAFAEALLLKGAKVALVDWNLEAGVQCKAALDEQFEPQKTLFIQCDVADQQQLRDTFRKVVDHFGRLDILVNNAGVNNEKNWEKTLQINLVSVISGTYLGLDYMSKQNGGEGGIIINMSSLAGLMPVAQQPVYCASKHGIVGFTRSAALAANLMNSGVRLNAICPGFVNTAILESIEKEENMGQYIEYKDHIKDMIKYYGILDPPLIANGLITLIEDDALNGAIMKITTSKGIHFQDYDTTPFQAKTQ
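NADH formation kinetics: reaction with 30 uM PGE2 and 1 mM NAD+ (final), 20 nM enzyme, Tris-HCl pH 8 with Tween 20, after 15 min compound preincubation at room temperature. Fluorescence change, last versus first of five reads.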
The depositor's hits bear a star; ? = inconclusive; · = not tested or not shown; [ ] = remark or other dose. Unless noted, the call rests on the fitted dose curve; in most records, active means well fitted inhibition curve with a large enough effect (not every such curve was filed as active); inconclusive means small, poorly fitted or top-dose-only effect, or another doubt; inactive means no such curve, though single readings can be large or run the other way. Unless noted, on the % scale 0 is the no-effect control and ±100 the full control effect.

SMILES | PNC assembly inh | LMNA splice mod | ALDH1A1 block | Luc counter | HPGD block
O=C(NCc1ccccc1)c1ccc2c(=O)[nH]c3c(C(=O)NCC4CCCO4)sc(=S)n3c2c1 (stereo not drawn) | · | ? | 20µM* | -2% | ·
COc1ccc2[nH]cc(CCO)c2c1 | · | · | -6% | · | ·
Cc1cc(C)n2c(SCC(=O)Nc3ccc(F)cc3)nnc2n1 | · | · | 14µM* | · | ·
CCOC(=O)c1cccc(NC(=O)CCS(=O)(=O)c2cccc3nsnc23)c1 | ? | -7% | 22µM* | 1% | ?
CCn1c(/C=C2/C(=O)N(C)c3ccccc32)nc2ccccc2c1=O | 26 | -7% | 9.5µM* | -7% | -39%
CC(=O)n1nc(-c2ccco2)nc1SCc1ccccc1 | -7 | -4% | -15% | 0% | 13µM*
CCNC(=O)CCS(=O)(=O)c1ccc2ccccc2c1 | -16 | -7% | ? | -3% | 32µM*
O=C(CN(Cc1ccco1)C(=O)c1ccc(Cl)cc1)Nc1ccc(Cl)c(Cl)c1 | 17 | ? | ? | -1% | -10%
CC(C)(C)C1CCC(=NNC(=O)c2cc3c(s2)CCCC3)CC1 (stereo not drawn) | 28 | -17% | 4µM* | 0% | -16%
Cc1ccc(N2CCN(C(=O)c3ccccc3Br)CC2)c(C)c1 | -30 | ? | ? | 0% | 25µM*
C=CCN(CC=C)C(=O)C1CC(=O)N(c2ccc(Br)cc2)C1 (stereo not drawn) | 16 | ? | 1% | -6% | -14%
O=P1(O)Oc2c(c(-c3ccccc3)cc3ccc4ccccc4c23)-c2c(-c3ccccc3)cc3ccc4ccccc4c3c2O1 | · | · | -1% | -1% | -23%
O=C(NC(=S)NNC(=O)c1cnccn1)c1ccc(F)cc1 | · | · | 28µM* | 5% | ·
C=C(C)C(O)/C=C/c1ccc(Br)cc1 (stereo not drawn) | · | · | 5% | -5% | -2%
CCOc1ccc2nc(SC3CC(=O)N(c4ccc(OC)cc4OC)C3=O)sc2c1 (stereo not drawn) | · | ? | 25µM* | -5% | ·
NNC(=S)Nc1cc(S(=O)(=O)N2CCOCC2)ccc1N1CCOCC1 | · | 9%[46 µM] | -4% | 1% | ·
N#Cc1cccc(-c2cncnc2NCc2cccs2)c1 | · | 11% | -8% | · | ·
Nc1nc(SC2c3cccc4cccc(c34)C2NS(=O)(=O)c2ccccc2)n[nH]1 (stereo not drawn) | 46 | -10% | 14µM* | 1% | -6%
Cc1nc(N2CCOCC2)c2c(C(=O)N3CCN(c4cc(Cl)ccc4C)CC3)c(C)oc2n1 | · | -9%[46 µM] | · | · | ·
CC(C)C(=O)Nc1ccccc1OCc1cc(=O)n2ccccc2n1 | · | -10%[46 µM] | · | · | ·
CCOC(=O)C1(CCCc2ccccc2)CCN(C(=O)CCOC)CC1 | · | · | 0.45µM* | · | ·
COc1ccc(C)cc1C(=O)CCC(=O)Nc1ccccc1N1CCOCC1 | 4 | 8% | 28µM* | -3% | -12%
COc1ccc(-n2c(=S)[nH]c3cc(C(=O)Nc4ccc(OC)c(OC)c4)ccc3c2=O)cc1 | 17 | -7% | -2% | -1% | -14%
CCn1cc[n+](C)c1P(c1ccccc1)c1ccccc1 | -13 | ? | 8% | -2% | 25µM*
O=C(CC(=O)c1ccccc1)c1ccccc1 | · | · | -2% | -13% | ?
SMILES | PNC assembly inh | LMNA splice mod | ALDH1A1 block | Luc counter | HPGD block
[C-]#[N+]/C(C#N)=C\c1cc(C(C)(C)C)c(O)c(C(C)(C)C)c1 | · | · | -11% | 2% | -23%
CCOC(=O)C1CCCN(C(=O)CCS(=O)(=O)c2cc3c(cc2Cl)NC(=O)CO3)C1 (stereo not drawn) | · | 15%[46 µM] | · | · | ·
Cc1ccc([N+](=O)[O-])c(OCCN2CCCCCC2)c1 | 3 | ? | 15µM* | -4% | -12%
O=C(CCc1ccccc1)NC(=S)Nc1cccc(Br)c1 | -9 | ? | ? | 1% | -26%
COC(=O)NNC(=O)COc1ccc2ccccc2c1Br | -82* | -2% | -1% | -3% | 16µM*
CCOC(=O)c1c(C)nc2sc3c(c2c1-c1ccc(OC)cc1)NC(c1ccccc1)NC3=O (stereo not drawn) | -83* | 14% | ? | -1% | 121%
O=c1cc(O)cc(/C=C/c2ccc(O)c(O)c2)o1 | · | ? | ? | -10% | ?
CC1(C)CC(=O)c2c(nn(-c3ccccc3)c2-c2ccncc2)C1 | -25 | -9% | 14µM* | 2% | -11%
CCOc1ccc(CN2C(=O)c3ccccc3Sc3ccc(C(=O)O)cc32)cc1 | · | -29%[46 µM] | · | · | ·
CCc1ccc(CNc2ccc(N3CCN(C(C)=O)CC3)cc2)cc1 | ? | -25% | 22µM* | -1% | -13%
CCOc1ccc2nc(NS(=O)(=O)c3ccc4c(c3)n(C)c(=O)n4C)sc2c1 | 16 | 22% | ? | 2% | 25µM*
CCOC(=O)N1CCC(NC(=O)C2CCN(C(=O)N3CC(C)Oc4ccccc43)CC2)CC1 (stereo not drawn) | -2 | -5% | ? | 0% | -8%
O=C(NCCc1ccccc1)c1cc2sccc2n1Cc1ccccc1 | -4 | 11% | ? | 0% | 16µM*
CCOC(=O)c1ccc(NC(=S)NCCCN2CCCC2=O)cc1 | · | · | 0.032µM* | -2% | ·
CCOc1ccccc1NC(=O)CCN1CCN(S(=O)(=O)c2ccc(Br)cc2)CC1 | -107* | -17% | -8% | -3% | -14%
CCC(CC)C(=O)N1CCc2cc(OC)c(OC)cc2C1COc1ccccc1OC (stereo not drawn) | · | -8%[46 µM] | · | · | ·
O=C(Nc1cccc(Cl)c1)N1CCCC1 | 13 | 3% | 18% | 2% | -5%
COc1ccccc1-c1cc(C(F)(F)F)nc(S(=O)(=O)CCCC(=O)O)n1 | 52 | ? | -3% | 0% | ?
COCCn1c(SCC(=O)N2CCC(C)CC2)nc2ccccc2c1=O | 28 | -2% | 11µM* | 3% | -5%
c1ccc(CCN2CCN(c3ncnc4c3cnn4-c3ccccc3)CC2)cc1 | 45 | ? | 28µM* | 1% | -8%
CCOC(=O)c1ccccc1NC(=O)CSc1nc(N)cc(N)n1 | 3 | -3% | -8% | 2% | 0%
O=S(=O)(CC(CN1CCCC1)N1CCCC1)c1ccc2ccccc2c1 (stereo not drawn) | -100* | ? | ? | 1% | -11%
Cn1c(N)c(C(=O)COC(=O)CCc2c[nH]c3ccccc23)c(=O)n(C)c1=O | 27 | 0% | -1% | -1% | -4%
O=C(O)c1cc(S(=O)(=O)Nc2ccc(O)cc2)ccc1Cl | · | · | 0% | -2% | -5%
COc1ccccc1C(=O)NNC(=S)NC(=O)c1sc2ccccc2c1Cl | -25 | -11% | -11% | -4% | -10%
O=C(Nc1ccc(N2CCCCC2)cc1)c1ccccn1 | · | · | 0% | 7.9µM* | ·
COc1ccc(-c2cnn3c(N)c(S(=O)(=O)c4ccccc4)cnc23)cc1 | 13 | -10% | 8% | 4% | 20µM*
COc1ccc(Cn2c(SCC(=O)NCc3ccco3)nc3ccsc3c2=O)cc1 | 5 | -6% | -2% | 6% | -6%
C(=C1/CCCC2=C1Nc1ncnn1C2c1ccccc1)/c1ccccc1 (stereo not drawn) | ? | ? | 5% | -1% | 25µM*
Cc1oc(C)c2c(=O)ccc3c(c12)OC(N)=C(C#N)C3c1ccc(F)cc1 (stereo not drawn) | ? | ? | 14µM* | -4% | 25µM*

Screening data from PubChem BioAssay.
